# In the library only some 2.8% were active in any assay of this set; here they are far more common.
# PI5P4Ka inh = inhibitors of human PI5P4K alpha. P48426. PI5P4Kalpha enzyme, ADP-Glo luminescence, 60 min; stronger effect = lower value. max response, %. hit rate 1.2% among 330,000. AID 652105; active = max response of -50% or lower; inconclusive = between -30% and -50%; inactive = -30% or higher; note: value at the top dose of about 77 µM; % is set by controls: 0 for no effect and ±100 for the full control effect
#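 PI5P4Kalpha ADP-Glo assay; 5 microM ATP final; 60 min RT reaction; HEPES pH 7.4/EGTA/CHAPS, 5% DMSO; controls lacking substrate or enzyme; luminescent end-point.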
# POLB inh = DNA polymerase beta (human) inhibition; P06746; Pol beta primer extension/strand displacement, fluorescence kinetic; Potency, µM (top dose mostly 114 µM), without a hit: at the highest dose activity change, negative = inhibition, usual class: inhibitors; hit rate 1.3% among 340,000; AID 485314; note: potency is the fitted concentration of half-maximal effect; % is set by controls: 0 for no effect and ±100 for the full control effect
#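 Human Pol beta at 10 nM; strand-displacement substrate 50 nM final. Compound exposure 15 min at room temperature before start, reaction 10 min at room temperature.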
# POLH inh = inhibitors of human DNA polymerase eta; recombinant Pol eta, fluorescent DNA replication assay; Potency, µM (series often up to 114 µM), without a hit: top-dose activity change, negative = inhibition, usual class: inhibitors; hit rate 1.2% among 390,000; note: potency is the fitted concentration of half-maximal effect; % is set by controls: 0 for no effect and ±100 for the full control effect
#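 Fluorescent replication assay: 50 nM final substrate added after a 15 min room-temperature compound preincubation with 10 nM enzyme. Signal taken at 0 min and again at 10 min.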
# POLK inh = inhibitors of human DNA polymerase kappa. Q9UBT6. purified Pol kappa, fluorescent DNA synthesis assay, 10 min. Potency, µM (titrated, usually from 107 µM), without a hit: at the top dose activity, negative = inhibition, usual class: inhibitors. hit rate 0.53% among 400,000. AID 588579; note: potency is the fitted concentration of half-maximal effect; % is set by controls: 0 for no effect and ±100 for the full control effect
# Target sequence (Q9UBT6 whole entry, looked up): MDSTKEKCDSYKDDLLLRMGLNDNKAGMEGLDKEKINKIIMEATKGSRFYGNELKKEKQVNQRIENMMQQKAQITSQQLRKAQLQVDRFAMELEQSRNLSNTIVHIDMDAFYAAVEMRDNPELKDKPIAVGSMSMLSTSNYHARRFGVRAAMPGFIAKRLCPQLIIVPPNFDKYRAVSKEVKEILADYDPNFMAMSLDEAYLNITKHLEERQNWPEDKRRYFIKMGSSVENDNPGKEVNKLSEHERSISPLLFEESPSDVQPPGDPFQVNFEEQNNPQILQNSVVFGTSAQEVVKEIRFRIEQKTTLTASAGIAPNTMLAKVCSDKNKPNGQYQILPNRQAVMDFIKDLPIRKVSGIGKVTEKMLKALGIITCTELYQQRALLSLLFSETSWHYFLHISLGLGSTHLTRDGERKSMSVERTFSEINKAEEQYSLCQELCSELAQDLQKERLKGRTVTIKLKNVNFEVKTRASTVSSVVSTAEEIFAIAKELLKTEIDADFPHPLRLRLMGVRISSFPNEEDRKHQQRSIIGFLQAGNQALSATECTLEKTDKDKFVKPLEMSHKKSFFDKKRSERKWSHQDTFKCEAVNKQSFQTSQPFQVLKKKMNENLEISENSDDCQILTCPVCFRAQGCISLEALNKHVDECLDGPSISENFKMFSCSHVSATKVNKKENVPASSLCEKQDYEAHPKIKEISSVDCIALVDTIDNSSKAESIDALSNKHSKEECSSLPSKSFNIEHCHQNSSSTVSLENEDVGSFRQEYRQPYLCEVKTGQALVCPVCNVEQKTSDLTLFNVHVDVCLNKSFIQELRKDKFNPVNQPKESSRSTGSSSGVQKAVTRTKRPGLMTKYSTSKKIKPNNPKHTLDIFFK
#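 Kinetic fluorescence readout at 0 and 10 min followed reaction start with substrate at 50 nM final. Beforehand, enzyme (10 nM Pol kappa) stood 15 min with compound at room temperature; buffer-only wells were negative controls.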
# WRN helicase inh = blocks human WRN helicase; Q14191; WRN helicase unwinding, fluorescent forked duplex, kinetic; Potency, µM (titrated, usually from 114 µM), without a hit: top-dose activity change, negative = inhibition, usual class: inhibitors; hit rate 0.46% among 360,000; AID 651768; note: potency is the fitted concentration of half-maximal effect; % is set by controls: 0 for no effect and ±100 for the full control effect; nearly all actives have a fitted effect of over 55% in size
#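 WRN at 20 nM final was preincubated with compound for 15 min at room temperature; reaction started with 100 nM forked duplex oligonucleotide carrying fluorophore and quencher plus 2 mM ATP (final). Unwinding followed kinetically by red fluorescence (ex 525/em 598 nm).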
# POLI inh = inhibitors of human DNA polymerase iota; Q9UNA4; Pol iota fluorescent replication assay, 10 min; Potency, µM (highest dose often 115 µM), for inactives: top-dose activity, negative = inhibition, hits mostly inhibitors; hit rate 1% among 390,000; note: potency is the fitted concentration of half-maximal effect
#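 Pol iota at 10 nM preincubated 15 min with compounds at room temperature; reaction started with fluorescent substrate, 50 nM final. Fluorescence read kinetically at 0 and 10 min; buffer-only wells as negative control.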
# Starred values were filed as active, the others as inactive; ? = inconclusive; . = not tested or not shown; [ ] = remark or other dose. Unless noted, calls come from the whole dose curve; as a rule, active = well fitted curve in the direction sought with a large enough effect; inconclusive = small, poorly fitted or top-dose-only effect, or another doubt; inactive = no such curve, though single readings can be large; an effect the other way counts as inactive or inconclusive.
SMILES,PI5P4Ka inh,POLB inh,POLH inh,POLK inh,WRN helicase inh,POLI inh
CCN(CC)CC(C)CNC(=O)c1cc(-c2ccc(Br)s2)nc2ccccc12 (centres undefined),.,-26.8%,5.4%,-8.9%,.,-6.5%
Cc1ccccc1-c1ccc2ncnc(NCc3cccs3)c2c1,.,.,.,22.4µM*,.,.
O=C1C=CC(=O)N1Cc1ccccc1,-86.2*,24.4%,-7.1%,-1.3%,-13.6%,13.3%
O=C(O)C1=C[C@@H](c2ccccc2)C[C@@H](OCc2ccc(CO)cc2)O1,-0.8,-4.3%,-5.0%,-8.5%,-1.9%,-3.2%
O=C(CC1N=C2c3ccccc3N=C(SCC(=O)Nc3cccc(Cl)c3)N2C1=O)NCc1cccs1 (centres undefined),.,-0.7%,-18.9%,3.6%,.,9.5%
Cc1ccc(C(=O)Nc2ccc(O)c(C(=O)O)c2)o1,-22.0,?,14.1µM*,-30.6%,-3.2%[11.6 µM],9.1%
Cc1cc(C)cc(OCC(=O)Nc2ccc(Cl)c(-c3nc4ncccc4o3)c2)c1,.,14.2%,-19.8%,-4.0%,.,12.8%
COc1ccc(-c2noc(CSc3nnc(Cc4ccccc4)n3-c3ccccc3)n2)cc1OC,.,8.3%,-7.7%,-5.3%,.,-21.3%
N#C/C(=C\c1c[nH]c2ccccc12)C(=O)c1ccc(O)c(O)c1,.,3.77µM*,1.41µM*,5.97µM*,.,7.94µM*
Cc1cc(NC(=O)COc2cccc(C)c2C)no1,0.7,?,-16.1%,5.3%,0.1%,12.4%
O=C(NNc1ccccc1[N+](=O)[O-])Nc1ccc(Cl)c(Cl)c1,8.6,4.9%,-15.9%,-13.4%,-5.8%,125.4%
Cc1ccc(NC(=O)COCc2cc(-c3cccs3)on2)cc1Cl,.,-20.3%,-4.6%,-21.5%,.,-4.2%
O=c1[nH]cc(CCCc2ccccc2)c(=O)[nH]1,-11.2,.,-19.0%,.,1.8%,.
COc1ccc(N)c2c1C(=O)c1ccccc1C2=O,0.7,?,-19.9%,?,20µM*,?
COC1=C(OC)C(=O)c2ccccc2C1=O,.,28.2µM*,?,-5.2%[60.1 µM],.,22.4µM*
Cc1nc2ccccc2c(=O)n1/N=C/c1c(O)ccc2ccccc12,-3.1,2.3%,-0.5%,-7.0%,-21.2%,?
CCOc1ccccc1Nc1nnc(-c2cc3cc(OC)ccc3oc2=O)s1,.,?,56.2µM*,4.0%[60.1 µM],.,?
NS(=O)(=O)c1ccc(NC(=O)CSc2cn[nH]n2)cc1,6.3,23.6%,-9.9%,0.4%,-5.0%,-5.2%
Cc1cccc(N2CCN(c3ccc(NC(=O)c4ccccc4)cc3C(=O)O)CC2C)c1 (centres undefined),.,5.6%,.,-11.2%[60.1 µM],.,-6.7%
C/C(=N\Nc1nc(-c2cc(C)ccc2C)cs1)c1cc2c(ccc3ccccc32)oc1=O,?,?,-17.8%,79.4µM*,-30.1%,?
c1ccc(-n2nnc3ccccc32)cc1,-0.6,5.9%,-5.2%,18.7%,9.7%,29.9%
CCc1ccc(N(CC)C(=O)Cn2nc(Cc3cccnc3)c3ccccc3c2=O)cc1,.,27.5%,-1.4%,-7.2%,.,3.1%
O=C(Nc1ccc(F)cc1)C(=O)C1C(=O)Nc2ccccc21 (centres undefined),-1.0,56.4%,-19.2%,7.3%,-4.4%,89.1µM*
COc1cccc(NC(=O)CSc2nc3c(oc4ccccc43)c(=O)n2Cc2ccco2)c1,.,-0.3%,-15.2%,0.5%,.,0.2%
COc1ccc(NC(=O)/C(C#N)=C\c2ccc(-c3cccc(C(=O)O)c3C)o2)cc1,-19.8,7.94µM*,22.4µM*,?,3.3%[11.6 µM],?
SMILES,PI5P4Ka inh,POLB inh,POLH inh,POLK inh,WRN helicase inh,POLI inh
O=C(Cn1sc2ccccc2c1=O)NC12CC3CC(CC(C3)C1)C2,-90.5*,0.7%,-0.4%,-2.7%,39.8µM*,?
CSc1nc(=O)[nH]nc1Sc1ccccc1,2.4,.,44.7µM*,.,-5.0%[11.6 µM],.
Clc1cccc(-n2cc(-c3ccccc3)c3c(N4CCCCC4)ncnc32)c1,.,0.9%,-14.3%,-13.5%[60.1 µM],.,20.3%
CC1(C)OC(=O)C2(Cc3ccccc3N3CCCC32)C(=O)O1 (centres undefined),.,.,.,?,.,79.4µM*
COc1cc2c(cc1OC)C(c1ccc(F)cc1)N(c1cccc(C#N)c1)C(=O)C2 (centres undefined),.,34.8%,-1.3%,11.9%,.,-27.4%
O=C(CCC(=O)NNC(=O)COc1ccc(Br)cc1)NCc1ccccc1,4.2,?,-7.6%,1.7%,-6.0%[57.1 µM],34.6%
COc1ccccc1C(=O)NC(=O)COC(=O)c1nccnc1N,-0.3,.,17.8µM*,-22.0%,-12.5%,2.8%
Cc1ccc(-c2nn(C)c(=O)c3ccccc23)cc1S(=O)(=O)NCCN1CCOCC1,-14.4,2.8%,?,-4.2%,-15.0%,?
COc1cc(C)ccc1OCCOCCOc1cc(C)c(C)cc1Br,6.4,-3.4%,-11.8%,-3.8%,-13.9%[57.1 µM],100µM*
CNc1ccc(/C=C2\C=Cc3ccccc32)cc1Br,.,.,.,-11.0%,.,-1.3%
Cc1nc2sc(-c3ccccc3)cc2c(=O)n1-n1cccc1,3.1,-1.9%,3.9%,-15.2%,-9.4%,-1.6%
O=C(NCc1ccco1)c1cc2ccccc2c(=O)o1,?,44.7µM*,?,?,-18.0%,?
CN(Cc1ccon1)C(=O)C1CCC(=O)N(CCc2ccc(Cl)cc2)C1 (centres undefined),-0.3,2.0%,-9.5%,8.0%,5.7%,2.1%
CCCNC(=O)COC(=O)/C=C/c1ccco1,-5.4,?,?,-18.1%,-3.5%,-17.2%
O=C(NC(=S)Nc1ccc(Cl)c(C(=O)O)c1)c1cccc(COc2ccccc2)c1,?,39.8µM*,79.4µM*,-22.5%,-6.2%[11.6 µM],-10.9%
COc1cc(C(=O)Nc2nc(OC)c(-c3ccccc3)c(OC)n2)cc(OC)c1OC,.,44.7µM*,-22.1%,7.5%[60.1 µM],-4.9%[57.1 µM],?
O=C(Cc1cccs1)Nc1ccccc1F,-11.8,12.2%,-2.1%,-3.5%,1.3%,108.1%
COc1ccc2oc(=O)c(-c3nnc(NCc4ccco4)s3)cc2c1,-13.4,25.1µM*,?,?,?,10µM*
N#C/C(=C/c1ccco1)C(N)=S,-58.7*,20µM*,-9.6%,-7.7%,-35.8%,?
O=C1NC(=S)S/C1=C\c1cccc([N+](=O)[O-])c1,-65.4*,.,?,2.1%,-7.4%[11.6 µM],?
O=C(O)Cn1c2ccccc2c2n[nH]c(=S)nc21,-55.9*,-1.7%,-12.8%,-32.5%,-0.9%,?

# High-throughput results: PubChem, National Center for Advancing Translational Sciences (NCATS)
